Compound activity (PubChem)
Most compounds without a hit are left out; they make up all but 8.1% or so of the library.
NOMO-1 viab: NOMO-1 AML cell viability reduction, primary screen, STK33 inhibitor project, CellTiter-Glo luminescence; NOMO-1 AML viability, 72 h; inhibition, % (test concentration not listed); 37,000 compounds, 7.5% hits; AID 2330, 2010; in the data active means inhibition above about 80%; inconclusive means no clear call, values can overlap the other calls
Hedgehog inh: Hedgehog pathway signaling inhibitors, primary screen, luminescence, Shh-LIGHT2 cells, Gli-luciferase | 22,000 compounds, 2.1% hits | AID 2313, 2010 | Shh-LIGHT2 Gli-luciferase reporter, 30 h | inhibition, % (test concentration not listed);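 active means mean inhibition across valid replicates above about 65%, limit read from the data; inconclusive means mean under the limit, yet half or more replicates past it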;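 further: pathway switched on by Shh-conditioned medium diluted 1 in 25 in low serum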
MITF inhib: inhibitors of MITF, primary screen, MITF inhibitor project, cell-based, luminescence | inhibition, % (concentration not given with the values) | 37,000 compounds, 0.28% hits | TRPM1 promoter luciferase, 24 h; in the data active means inhibition above about 85%; inconclusive means no clear call, values can overlap the other calls; inactive means below about 68%;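 further: human melanocyte line stably carrying TRPM1 promoter luciferase reporter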
A number is an active result; n = inactive; u = inconclusive; x = not tested or not shown.

SMILES | NOMO-1 viab | Hedgehog inh | MITF inhib
OC(COc1ccccc1Cl)Cn1cnc2ccccc21 (centres undefined) | n | x | n
C[C@@H]1CCCCO[C@@H](CN(C)Cc2ccc(C(F)(F)F)cc2)[C@@H](C)CN([C@H](C)CO)C(=O)c2cc(NS(=O)(=O)c3ccc(F)cc3)ccc2O1 | 110.2 | n | n
Cc1ccc(S(=O)(=O)NCC(=O)Nc2ccc(F)cc2F)cc1 | n | x | n
Cc1c(CCC(=O)O)c(=O)oc2c(C)c(OCc3cccc4ccccc34)ccc12 | n | x | n
O=C(Nc1ccc(Br)cc1)c1ccc(NS(=O)(=O)c2cccc3cccnc23)cc1 | n | x | n
O=C(COc1ccccc1[N+](=O)[O-])Nc1ccccc1N1CCN(C(=O)c2ccccc2)CC1 | n | x | n
C[C@H](CO)N1C[C@H](C)[C@H](CN(C)Cc2ccc(C(F)(F)F)cc2)Oc2ccc(NS(=O)(=O)c3ccccc3)cc2C1=O | n | n | n
Cc1ccccc1-c1nnc(SCC(=O)Nc2ccc(N3CCOCC3)cc2)o1 | n | x | n
CC(=O)Nc1ccccc1NC(=O)COc1cc(Cl)c(Cl)cc1Cl | n | x | n
C[C@@H]1CN([C@@H](C)CO)C(=O)c2cccc(NC(=O)Nc3ccccc3)c2O[C@@H]1CN(C)S(=O)(=O)c1ccc(Cl)cc1 | n | n | n
Cc1ccc(S(=O)(=O)N(C)C[C@@H]2Oc3c(NC(=O)Nc4ccc5c(c4)OCO5)cccc3C(=O)N([C@H](C)CO)C[C@@H]2C)cc1 | n | 114.9 | n
COc1c(CCC(=O)O)c(O[C@@H]2O[C@H](CO)[C@@H](O)[C@H](O)[C@H]2O)cc2occc12 | x | n | x
C[C@@H]1CN([C@@H](C)CO)C(=O)c2cccc(NC(=O)C3CCCCC3)c2O[C@H]1CN(C)Cc1ccc(Oc2ccccc2)cc1 | 120 | n | n
C/C(CCc1oc2ccccc2c1-c1ccc(C)o1)=N\O | 108.5 | x | n
CC(=O)OC1COC(OC2C(O)C(C)OC(OC3C(OC4CCC5(C)C(CCC6(C)C5CC=C5C7CC(C)(C)CCC7(C(=O)O)CCC56C)C4(C)CO)OCC(O)C3O)C2O)C(O)C1OC(C)=O (centres undefined) | 121.9 | 98.1 | n
C[C@H](CO)N1C[C@H](C)[C@H](CN(C)CC2CCCCC2)Oc2ccc(NC(=O)Nc3ccc(C(F)(F)F)cc3)cc2C1=O | 115.7 | n | n
FC(F)(F)c1cc(-c2ccc3ccccc3c2)no1 | 88 | n | n
CN(c1cccc(NC(=O)Cc2ccccc2[N+](=O)[O-])c1)S(C)(=O)=O | n | x | n
O=C(CSc1nnc(-c2ccncc2)n1-c1ccc(F)cc1)c1ccccc1 | n | x | n
C[C@@H]1CN([C@@H](C)CO)C(=O)c2cc(NC(=O)Nc3ccc4c(c3)OCO4)ccc2O[C@@H]1CN(C)Cc1ccccc1 | n | x | n
C[C@@H]1CN([C@H](C)CO)C(=O)c2cccc(NC(=O)NC3CCCCC3)c2O[C@@H]1CN(C)C(=O)Nc1ccc(C(F)(F)F)cc1 | n | n | n
Cc1noc(C)c1NC(=O)Nc1ccc2c(c1)CC(=O)N([C@@H](C)CO)C[C@H](C)[C@@H](CN(C)Cc1ccccc1)O2 | n | n | n
C[C@H]1CN([C@@H](C)CO)C(=O)Cc2cc(NC(=O)Cc3cn(C)c4ccccc34)ccc2O[C@@H]1CN(C)C(=O)Nc1ccc(F)cc1 | n | n | n
C[C@H]1CN([C@@H](C)CO)C(=O)c2cccc(NC(=O)Nc3ccc(F)cc3)c2O[C@H]1CN(C)Cc1ccc2c(c1)OCO2 | n | n | n
COc1ccc(NC(=O)Nc2cccc3c2O[C@H](CN(C)C(=O)Nc2ccc(C(F)(F)F)cc2)[C@H](C)CN([C@H](C)CO)C3=O)cc1 | n | n | n
SMILES | NOMO-1 viab | Hedgehog inh | MITF inhib
Cc1c(C)c(C)c(CSc2ccccn2)c(C)c1C | n | n | n
CC(=O)O[C@@H]1CC2C(C)(C)C=CC(=O)[C@]2(C)C2CC[C@@]3(C)[C@H](c4ccoc4)OC(=O)C4OC43[C@@]21C (some centres undefined) | n | n | n
COc1ccc(S(=O)(=O)Nc2cccc3c2O[C@H](CN(C)S(=O)(=O)c2ccc(OC)cc2)[C@H](C)CN([C@H](C)CO)C3=O)cc1 | n | n | n
CNc1ccccc1C(=O)N1CCc2c([nH]c3ccccc23)C1=O | 95.0 | n | n
C[C@H]1CN([C@@H](C)CO)C(=O)c2cc(NC(=O)Cn3cnnn3)ccc2O[C@@H]1CN(C)S(=O)(=O)c1cn(C)cn1 | n | n | n
COCCSc1nnc(NC(=O)c2sc3ccccc3c2Cl)s1 | n | x | n
Cc1ccc(C)c(-n2nnnc2SCC(=O)Nc2ccccc2[N+](=O)[O-])c1 | n | x | n
CCn1c2ccccc2c2cc(NC(=O)CSc3nnnn3-c3ccccc3)ccc21 | n | x | n
C[C@H]1CN([C@@H](C)CO)C(=O)Cc2cc(NC(=O)Nc3ccc4c(c3)OCO4)ccc2O[C@@H]1CN(C)Cc1ccc(C(=O)Nc2ccccc2N)cc1 | n | x | n
CCc1ccc(C(Nc2ccccn2)c2ccc3ccc(C)nc3c2O)cc1 (centres undefined) | 110.0 | x | n
COc1ccc(SCC(=O)Nc2ccccn2)cc1 | n | n | n
COC1=CC(=O)O[C@@H](CCc2ccccc2)[C@H]1O | n | n | n
COc1cc(/C=C2\Oc3cc(O)ccc3C2=O)ccc1O | n | n | n
Cc1ccc(S(=O)(=O)N(C)C[C@@H]2Oc3c(NC(=O)CCCCCC(=O)Nc4ccccc4N)cccc3C(=O)N([C@H](C)CO)C[C@@H]2C)cc1 | 111 | x | n
C[C@@H]1CN([C@H](C)CO)C(=O)Cc2cc(N(C)C)ccc2O[C@@H]1CN(C)Cc1ccc(Oc2ccccc2)cc1 | 118 | n | n
CC(=O)O[C@H]1[C@H](Oc2ccccc2COC(=O)C2(O)C=CCCC2=O)O[C@H](CO)[C@@H](O)[C@@H]1O (some centres undefined) | n | n | n
CC(Oc1ccccc1F)C(=O)Nc1ccccc1[N+](=O)[O-] (centres undefined) | n | x | n
C[C@@H]1CN([C@@H](C)CO)C(=O)c2cccc(NC(=O)C3CCCCC3)c2O[C@H]1CN(C)Cc1ccccc1 | 96 | n | n
COc1ccc(OCC(=O)Nc2ccc3oc(-c4ccc(C)cc4C)nc3c2)cc1 | n | x | n
C[C@@H]1CN([C@H](C)CO)C(=O)c2cccc(NC(=O)NC3CCCCC3)c2O[C@H]1CN(C)CC1CCCCC1 | 104.3 | n | n
O=C(NCc1ccccn1)c1cccnc1SCCS(=O)(=O)c1ccc(C(F)(F)F)cn1 | n | n | n
C[C@H]1CN([C@@H](C)CO)C(=O)c2cccc(NC(=O)CCCCCC(=O)Nc3ccccc3N)c2O[C@H]1CN(C)Cc1ccc(C(F)(F)F)cc1 | 99.7 | x | n
CC(O)c1cncc2c(=O)n3c(cc12)-c1[nH]c2ccccc2c1CC3 (centres undefined) | n | n | n
